The entries come from a sample that favours hits as a whole.
Dicer inh: blocks human Dicer maturation of pre-miR-21; Q9UPY3; cat-ELCCA pre-miR-21 Dicer processing, chemiluminescence; stronger effect = higher value; z-score at 25 µM; actives 6% (n = 47,000); in the data active = z-score above about 3, passing the limit was not always enough;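 also: higher signal means more uncleaved substrate so more Dicer inhibition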
Each line names hits and unclear results; the compound was inactive in the other large screens.

NC(=O)c1ccc(-c2ccc(C(N)=O)cc2)cc1	none
ONC=Nc1ccccc1Sc1nc2cc(Cl)ccc2s1	Dicer inh 3.1
Cc1ccc(-c2nc(-c3cc4cc(C)ccc4[nH]c3=O)no2)cc1	none
O=C(NC1=NCCS1)c1cccs1	none
N#Cc1nc(COc2cccc(Cl)c2)oc1N1CCCCC1	Dicer inh 3.9
COC(=O)c1sccc1-c1ccc(CN2CCC(c3ccccc3OC)CC2)o1	none
O=c1ccc(-c2nc3ccccc3[nH]2)n[nH]1	none
COc1ccc(CN2C(=O)c3oc4ccc(F)cc4c(=O)c3C2c2ccc(O)c(OC)c2)cc1 (stereo not given)	none
CC12CCC(C(=O)N(Cc3ccccc3)Cc3ccccc3)(C(Br)C1=O)C2(C)C (stereo not given)	none
Fc1ccc(Cn2nnc3ccccc32)cc1	none
Cc1ccc(NC(=S)Nc2ccc(C)cc2C)c(C)c1	none
CCC(=O)Nc1sc(C(=O)OC)c(C)c1C(=O)OC	none
CCCCOC(=O)C1=C(C)NC2=C(C(=O)CCC2)C1c1ccc(OC)c(OC)c1 (stereo not given)	none
COc1ccc(/C=C/c2nc(-c3ccc(Br)cc3)no2)cc1OC	none
Clc1ccccc1CN1CCN(CC2CC=CCC2)CC1 (stereo not given)	none
Fc1ccc(-c2nnc3ccc4ccccc4n23)cc1	none
CC(C)C(C(=O)O)N1C(=O)NC2NC(=O)NC21 (stereo not given)	none
COc1cc(C(=O)NC(=S)Nc2ccc(C)c(F)c2)cc(OC)c1OC	none
Cn1c2c(c(=O)n(C)c1=O)CN(CCc1ccc(Cl)c(Cl)c1)CN2	none
CN1C(=O)C2(/C(=C(/O)c3ccc(Cl)cc3)C(=O)C(=O)N2CCN2CCOCC2)c2ccccc21 (stereo not given)	none
O=[N+]([O-])c1c(SCCO)ccc2nsnc12	none
O=C(c1cc(O)c(O)c([N+](=O)[O-])c1)c1ccccc1F	none
Nc1nc2c(-c3ccc([N+](=O)[O-])cc3)nnn2c2ccccc12	Dicer inh 3.9
Cn1c(=O)c2c(nc(NCCCn3ccnc3)n2Cc2ccc(F)cc2)n(C)c1=O	Dicer inh 3.5
Cn1cnc(S(=O)(=O)Nc2ccc(N3CCCCC3)cc2)c1	none
CCC(C)(C)NC(=O)Nc1ccc(C)c(NC(=O)NC(C)(C)CC)c1	none
CC(C)(C)c1ccc(-c2nc(NCCN3CCOCC3)c3ccccc3n2)cc1	none
Cc1ccc(C(=O)CC2(O)C(=O)N(CCc3ccccc3)c3ccc(Br)cc32)o1 (stereo not given)	none
O=C(O)C1C2C=CC(C2)C1C(=O)N1CCc2ccccc21 (stereo not given)	none
CC(C)OC(=O)Cn1cnc2ccccc2c1=O	none
COc1ccc(NC(=O)Cn2nnc3sc4c(c3c2=O)CCCC4)c(OC)c1	none
CC1=CC(C)(C)N(C(=O)Nc2ccc(C)cc2)c2ccc(C)cc21	none
C=CCSc1nnc2sc3ccccc3n12	none
O=c1[nH]c2ccsc2c(=O)n1CCO	Dicer inh 3.2
Cn1c(=O)[nH]c(=O)c2c1nc(N)n2CC(O)COc1ccc(Cl)cc1 (stereo not given)	none
Cc1ccc(S(=O)(=O)N/N=C/C(=O)O)cc1	none
CCCCCc1c(O)nc(SCCN2CCOCC2)n(-c2ccccc2)c1=O	Dicer inh 3.3
CCC12CN3CC(CC)(CN(C1)C3c1ccccc1)C2=O (stereo not given)	Dicer inh 5.52
CNC(=O)Nc1ccccc1NC1=C(C(=O)OC)CSC1	none
COc1ccc(C2C(C(=O)OC(C)C)=C(C)Nc3nc4ccccc4n32)c(OC)c1 (stereo not given)	none
Fc1ccccc1Nc1ncnc2sc3c(c12)CCCC3	none
CCSCCOC(=O)C1=C(C)NC2=C(C(=O)CCC2)C1c1ccc(CC)cc1 (stereo not given)	none
Cc1ccc(Cc2cn3cc(-c4ccccc4)nc3s2)cc1	none
O=C(Nc1ccccc1N1CCOCC1)c1ccnc(N2CCC(O)(c3ccc(Cl)cc3)CC2)c1	none
CC1CC(C)(C)N(C(=O)NC2CCCCC2)c2ccccc21 (stereo not given)	none
Cc1ccc(C2Nc3ccccc3NC3=C2C(=O)CC(c2ccccc2)C3)cc1 (stereo not given)	none
CCCCCC(=O)Nc1nc2ccccc2s1	none
COc1ccc(S(=O)(=O)N2c3ccc(C)cc3C(C)=CC2(C)C)cc1	none
CCOC(=O)c1cnc2cc(C)[nH]n2c1=O	none
Cn1c(=O)c2c(nc(OCc3ccccc3Cl)n2Cc2ccc(Cl)cc2)n(C)c1=O	none
O=C1CC(c2ccccc2)Oc2ccccc21 (stereo not given)	none
CN(C)c1ccc(/C=C2/OC(=S)NC2=S)cc1	Dicer inh 3.4
CC1CN(C(=S)Nc2cccc3ccccc23)CC(C)O1 (stereo not given)	none
CN(n1cnc2ccsc2c1=O)S(=O)(=O)c1ccc(Cl)cc1	none
CCOC(=O)CN1C(=O)C2CC=C(Cl)CC2C1=O (stereo not given)	Dicer inh 3.1
N#CC(C(=O)c1cccs1)=C1SCCS1	Dicer inh 3.8
O=C(CSc1ncccn1)c1ccc(O)c(O)c1	Dicer inh 4.2
OC(Cn1ccc2ccccc21)Cn1c(Cc2ccccc2)nc2ccccc21 (stereo not given)	none
O=C(NNC(=S)NCc1ccco1)c1cc(OCC(F)(F)F)nc(OCC(F)(F)F)c1	none
Cn1c(=O)oc2cc(S(=O)(=O)N(CCO)CCO)ccc21	none
CCOC(=O)N1CCc2c(sc3[nH]c(=S)n(Cc4ccccc4)c(=O)c23)C1	none
C#CC(CC)(CC)NC(=O)NC(=O)c1ccc(F)c(Cl)c1	none
COc1ccc(-c2ccc(-c3noc(-c4cccc(OC)c4)n3)c(OC)n2)cc1	none
CCOC(=O)c1cc(C)nn1Cc1ccc(Cl)cc1	none
COC(=O)c1c(-c2c(Cl)cccc2Cl)noc1NC(=O)NCc1ccccn1	none
CCOC(=O)c1c(N=Cc2ccccc2[N+](=O)[O-])n[nH]c1C	Dicer inh 3.7
CC1CN(Cc2c(O)ccc3c(=O)c(Oc4ccc5ccccc5c4)c(C(F)(F)F)oc23)CC(C)O1 (stereo not given)	none
O=C(O)c1cccc(N2C(=O)C3C4C=CC(CC4)C3C2=O)c1 (stereo not given)	none
CC(=O)N1c2ccccc2C(N(C(=O)c2cccs2)c2ccccc2)CC1C (stereo not given)	none
O=C(NNC1=Nc2ccccc2SC1)c1ccccc1	none
Cn1c(=O)[nH]c(=O)c2c1nc(NCCCO)n2CCCc1ccccc1	Dicer inh 3.4
Cc1cc(C(=O)O)c(C)n1-c1cc(C(F)(F)F)cc(C(F)(F)F)c1	none
COc1ccc(C(O)(c2ccccc2)c2ccccc2)cc1	none
Cc1ccc(C2CC(C(F)(F)F)n3nc(C(=O)N(C)Cc4c(C)nn(C)c4C)cc3N2)cc1 (stereo not given)	none
c1ccc(-c2nsc(N3CCCC3)n2)cc1	Dicer inh 3
Cc1ccc(-n2cc(-c3cccs3)nc2SCc2n[nH]c(=S)n2Cc2ccccc2)cc1	Dicer inh 5.8
CCCc1nnc(N2C(=O)c3oc4ccc(F)cc4c(=O)c3C2c2ccccc2)s1 (stereo not given)	none
COc1ccc(S(=O)(=O)N2CCN(C)CC2)cc1C	Dicer inh 4
N#CCc1c([N+](=O)[O-])ccc2c1ccn2Cc1ccccc1	none
COc1cc2c(cc1OC)/C(=C/c1cc(OC)c(OC)c(OC)c1)C(=O)N2	none
Cc1ccc(Nc2nc(-c3c(C)nc4ccccn34)cs2)cc1	none
COc1ccc(OC)c2c(=O)cc(C(=O)O)oc12	none
O=C(Cn1c(=O)oc2ccccc21)Nc1nnc(SCC(=O)N2CCOCC2)s1	Dicer inh 3.2
CCCC(=O)N1c2cc(C)ccc2C(=C2SC(C(=O)OC)=C(C(=O)OC)S2)C(=S)C1(C)C	none
CSc1ccc(C2Nc3c(C)cccc3-c3cc(C)nn32)cc1 (stereo not given)	Dicer inh 3.93
CCCCOC(=O)CCc1nc2ccccc2[nH]c1=O	none
O=C(NC1CCCCC1)C1c2ccccc2Oc2ccccc21	none
Cc1cc(C)cc(NC(=O)Nc2cc(C(C)(C)C)nn2C)c1	none
CC(C)n1c(NCCO)nc2ccccc21	none
CNC(=S)NNC(=O)c1ccc(Cl)cc1Cl	none
CCOC(=O)c1cc(-c2ccccc2)sc1NC(=O)c1ccccc1	none
CCOC(=O)c1sc(-c2ccccc2)nc1OC	none
Cc1nc(=O)c(-c2ccccc2)c(C)n1CCc1c[nH]c2ccccc12	none

Compound activity deposited in PubChem by Center for Chemical Genomics, University of Michigan.
